Our source for the inhibition values is ChEMBL document CHEMBL3433997, “St. Jude Leishmania screening dataset” (2016).

Holding throughout (assay type): functional
Assay [1] concerns the target Solute carrier family 2, facilitated glucose transporter member 1 (Homo sapiens) (UniProt P11166). Kind of assay: ST_JUDE_LEISH: Cytotoxicity at 2uM final concentration against transgenic Leishmania Mexicana promastigotes LmGLUT1 that are glucose transport deficient and complemented with the human glucose transporter GLUT1. Activity is measured by DNA content using SYBR green in vitro.

Assay [2] deals with Hexose transporter 1 (Plasmodium falciparum) (UniProt O97467). Briefly: ST_JUDE_LEISH: Cytotoxicity at 2uM final concentration against transgenic Leishmania Mexicana promastigotes LmPfHT that are glucose transport deficient and complemented with the Plasmodium falciparum hexose transporter. Activity is measured by DNA content using SYBR green in vitro.
In assay [3] the target is Glucose transporter (Leishmania mexicana) (UniProt O61059). Briefly: ST_JUDE_LEISH: Cytotoxicity at 2uM final concentration against transgenic Leishmania Mexicana promastigotes LmGT2 that are glucose transport deficient and complemented with the L. Mexicana glucose transporter 2. Activity is measured by DNA content using SYBR green in vitro.

Solute carrier family 2, facilitated glucose transporter member 1 (Homo sapiens), sequence (P11166 whole entry): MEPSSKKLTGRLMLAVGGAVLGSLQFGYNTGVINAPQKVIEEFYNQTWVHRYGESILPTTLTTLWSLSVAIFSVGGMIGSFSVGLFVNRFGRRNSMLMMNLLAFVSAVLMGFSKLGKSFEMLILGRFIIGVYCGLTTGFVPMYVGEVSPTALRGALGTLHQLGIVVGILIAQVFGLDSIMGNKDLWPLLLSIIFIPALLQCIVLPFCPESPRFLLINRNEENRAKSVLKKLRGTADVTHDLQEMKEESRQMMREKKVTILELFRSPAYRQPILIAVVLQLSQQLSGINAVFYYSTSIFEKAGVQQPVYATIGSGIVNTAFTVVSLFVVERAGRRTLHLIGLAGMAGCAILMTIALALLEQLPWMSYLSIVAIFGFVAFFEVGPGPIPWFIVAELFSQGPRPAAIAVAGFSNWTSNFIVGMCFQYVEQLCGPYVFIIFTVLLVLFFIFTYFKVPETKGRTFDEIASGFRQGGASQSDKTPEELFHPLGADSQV

With `Cc1ccc(Cn2nc(Cl)c(N3CCNCC3)cc2=O)cc1NC(=O)Nc1ccc(-c2ccccc2)cc1`, the inhibition came to 1.36% in assay [1], 5.15% in assay [2] and 6.75% in assay [3].
With `Nc1nc(N)c2c(Oc3cccc4ccccc34)cccc2n1`, the figures for the inhibition in assay [1], in assay [2] and in assay [3] were 4.57%, 2.3% and 3.17%, respectively.
Consider `Cc1cc2nc(N/C(N)=N/C(=O)NC3CCCCC3)nc(C)c2cc1C`, for which the results for the inhibition in assay [1], in assay [2] and in assay [3] were 3.18%, 3.48% and 0.78%, respectively.
For the molecule `COc1cc2ncnc(Nc3ccc(OCc4ccccc4)c(OCc4ccccc4)c3)c2cc1OC`, the inhibition in assay [1] worked out at 4.65%; in assay [2] it was 5.44%; in assay [3], 2.69%.
Take `O=C(N[C@H]1CCN(Cc2ccc(OCCN3CCCC3)c3ccccc23)C1)c1ccc(Cl)c(Cl)c1`: the inhibition in assay [1] is 1.59%; in assay [2], 2.72%; in assay [3], -2.78%.
The corresponding values for `CCCN1CCN(c2cc(NCC)c3c4c(onc24)-c2ccccc2C3=O)CC1` are 7.98%, 8.22% and 6.9%.
On to `CCOc1cc(C(=O)NC2CCN(Cc3ccccc3)C2)ccc1-c1nc2cc(Cl)ccc2[nH]1` (stereo not drawn), for which the inhibition in assay [1] is 6.92%; in assay [2], 3.47%; in assay [3] it was 6.92%.
Regarding `Cc1ccc(NC(=O)c2ccnc(N3CCN(c4ccncc4)CC3)c2)cc1F`, the inhibition in assay [1] was determined as 3.18%; in assay [2], 4.4%; in assay [3] it was 4.05%.
Take `O=C(Nc1ccc(F)cc1)NC1CCN(c2ccnc3cc(Cl)ccc23)C1` (stereo not drawn): the inhibition was -0.37% in assay [1], -1.17% in assay [2] and -1.87% in assay [3].
Consider `CCCC(CCC)n1ccc2c3c(N)nc(N)nc3ccc21`, for which the inhibition turned out to be 59.8% in assay [1], 70.1% in assay [2] and 44.5% in assay [3].
For `COc1cc(Cc2cnc(N)nc2N)cc(OCCCCNS(=O)(=O)C(F)(F)F)c1OC`, the values for the inhibition in assay [1], in assay [2] and in assay [3] were 1.9%, 1.69% and 1.88%, respectively.
Taken in the same sequence, the figures for `COc1ccccc1CNc1ncc(-c2ccsc2)c(-c2nccs2)n1` were 0.14%, 0.8% and -0.05%.
As to `CCOc1ccccc1CNc1nccc(NCc2ccccc2OC)n1`, the inhibition in assay [1] turned out to be 2.53%; in assay [2], 4.16%; in assay [3], 2.05%.
Take `O=C(NC1CCC(N2CCC(O)(c3ccc(F)cc3)CC2)CC1)c1cc2ccccc2[nH]1` (stereo not drawn): the inhibition was 1.2% in assay [1], 2.62% in assay [2] and -0.31% in assay [3].
Turning to `COC(=O)CCCCCOc1cc(Cc2cnc(N)nc2N)cc(OC)c1OC`, the inhibition in assay [1] is -0.5%; in assay [2], -5.95%; in assay [3], 0.35%.
Taken in the same sequence, the figures for `O=S(=O)(c1ccc2cc[nH]c2c1)N1CCC[C@@H]1CCN1CCC(c2c[nH]c3cnccc23)CC1` were 3.4%, 2.78% and 2.1%.
Take `COc1ccc(OCCON)cc1`: the inhibition in assay [1] was 7.35%; in assay [2], 10.4%; in assay [3], 8.87%.
Consider `O=C(NCCCCN1CCC(c2ccc3c(c2OCc2ccncc2)CCCC3)CC1)c1ccc(NC(=O)c2ccc(Cl)cc2)cc1`, for which the inhibition in assay [1] amounted to 2.33%; in assay [2], 2.42%; in assay [3] it was 1.29%.
In the case of `Cc1cc(O)nc(NC#N)n1`, the figures for the inhibition in assay [1], in assay [2] and in assay [3] were 2.54%, 3.15% and 2.82%, respectively.
Take `CCNS(=O)(=O)c1ccc(Oc2ccc([N+](=O)[O-])cc2)cc1`: the figures for the inhibition in assay [1], in assay [2] and in assay [3] were 0.11%, -1.31% and -1.68%, respectively.
Turning to `O=C(Nc1ccc2nccc(N3CCN4CCC[C@H]4C3)c2c1)c1ccc(Cl)c(Cl)c1`, the results for the inhibition in assay [1], in assay [2] and in assay [3] were 1.13%, 1.72% and -1.03%, respectively.
For the molecule `CN1CCC[C@@H](Oc2cc3c(cc2Br)CCN3C(=O)Nc2ccc(-c3ccncc3)c(Cl)c2)C1`, the inhibition in assay [1] turned out to be 2.29%; in assay [2] it was 2.77%; in assay [3], 0.42%.
On to `COc1ccc(C=NN=c2c3ccccc3[nH]c3ccccc23)c2ccccc12`, for which the results for the inhibition in assay [1], in assay [2] and in assay [3] were 6.42%, 5.85% and 5.05%, respectively.
Taken in the same sequence, the figures for `CN1CCN(CC(=O)Nc2ccc(-c3cccc(-c4nc5cc(F)ccc5[nH]4)c3)cc2)CC1` were -0.65%, 0.74% and -1.87%.
With `CN1CCc2cc(I)c(O)cc2C1Cc1ccccc1Cl` (stereo not drawn), the inhibition in assay [1] was found to be 1.98%; in assay [2], 3.88%; in assay [3], 2.59%.
Turning to `COc1ccc(-c2c(C(F)(F)F)nn(C)c2NC(=O)Nc2ccc(F)cc2F)cc1`, the figures for the inhibition in assay [1], in assay [2] and in assay [3] were -1.15%, -0.84% and 1.24%, respectively.
With `c1cncc(CCNCc2ccc(-c3cccc(-c4nc5ccccc5[nH]4)c3)cc2)c1`, the results for the inhibition in assay [1], in assay [2] and in assay [3] were -0.73%, 0.67% and -0.38%, respectively.
On to `O=C(Nc1cccc(CN2CCCN(Cc3ccc(O)cc3)CC2)c1)c1cccc(Cl)c1`, for which the inhibition in assay [1] is 12.2%; in assay [2], 13.4%; in assay [3], 11.7%.
Consider `CCc1ccc(NC(=O)N(CCCN2CCN(C)CC2)Cc2csc(-c3ccc(CNCc4ccccc4)cc3)n2)cc1`, for which the inhibition in assay [1] is -1.59%; in assay [2] it was -0.93%; in assay [3], 3.09%.
Take `COc1ccc(-c2cccc(CNC3CCN(CC4Cn5c(=O)ccc6ccc(F)c4c65)CC3)c2)cc1` (stereo not drawn): the inhibition in assay [1] worked out at 10.7%; in assay [2] it was 10%; in assay [3], 8.16%.
Taken in the same sequence, the figures for `Cc1cc(N2CCCC2=O)ccc1-c1ccc(C(=O)N2CCC(Oc3cccc(Cl)c3)CC2)cc1` were 0.43%, 1.95% and 3.87%.
For `CCCc1ccc(Cc2cnc3nc(N)nc(N)c3c2C)cc1`, the results for the inhibition in assay [1], in assay [2] and in assay [3] were 39.1%, 53.8% and 40%, respectively.
The corresponding values for `CC(C)N1CCC(N(Cc2ccc(-c3ccc(C(F)(F)F)cc3)cc2)C(=O)Cn2c(CCc3cccc(F)c3F)cc(=O)c3ccccc32)CC1` are 0.12%, 1.55% and 1.16%.
In the case of `O=C(Nc1ccc(Cl)cc1)N[C@H]1CCN(CCCCCNC(=O)C2CC2c2ccc(Cl)c(Cl)c2)C1` (stereo partly drawn), the inhibition in assay [1] was 8.91%; in assay [2], 6.32%; in assay [3], 8.02%.
In the case of `OC(CNc1ccnc(Nc2cccc(Cl)c2)n1)c1ccc(C(F)(F)F)cc1` (stereo not drawn), the inhibition in assay [1] stood at 9.21%; in assay [2], 7.14%; in assay [3], 5.22%.
The corresponding values for `Cc1cc(=O)[nH]c2cc(Nc3ccnc(Nc4cccc(C(N)=O)c4)n3)ccc12` are 3.02%, 3.83% and 3.24%.
